Source: PubChem BioAssay (NCATS)
Inconclusive results are not listed. Entries that show only a call come without a potency. A number with no mark means an inactive call. The source made the active and inactive calls. Calls come from the whole dose curve; as a rule, active = well fitted curve in the direction sought with a large enough effect; inconclusive = small, poorly fitted or top-dose-only effect, or another doubt; inactive = no such curve, though single readings can be large; an effect the other way counts as inactive or inconclusive.

Experiments:
[1] = biological target: Aldehyde dehydrogenase, mitochondrial (Homo sapiens) (UniProt P05091); assay: qHTS for Inhibitors of the Aldehyde Dehydrogenase Family (ALDH2) Primary screen (AID 2061308); note: nearly all actives have a fitted effect of over 55% in size; note: potency is the fitted concentration of half-maximal effect
[2] = biological target: Retinaldehyde dehydrogenase 3 (Homo sapiens) (UniProt P47895); assay: qHTS for Inhibitors of the Aldehyde Dehydrogenase Family (ALDH1A3) Confirmatory screens (AID 2061311); note: potency is the fitted concentration of half-maximal effect; nearly all actives have a fitted effect of over 60% in size
[3] = biological target: Retinal dehydrogenase 2 (Homo sapiens) (UniProt O94788); assay: qHTS for Inhibitors of the Aldehyde Dehydrogenase Family (ALDH1A2) Confirmation screens (AID 2061314); note: nearly all actives have a fitted effect of over 65% in size
[4] = biological target: Retinaldehyde dehydrogenase 3 (Homo sapiens) (UniProt P47895); assay: qHTS for Inhibitors of the Aldehyde Dehydrogenase Family (ALDH1A3) Primary screen (AID 2061315)
[5] = biological target: Aldehyde dehydrogenase 1A1 (Homo sapiens) (UniProt P00352); assay: qHTS for Inhibitors of the Aldehyde Dehydrogenase Family (ALDH1A1) Confirmatory screens (AID 2061316); note: nearly all actives have a fitted effect of over 65% in size; note: potency is the fitted concentration of half-maximal effect
[6] = biological target: Retinaldehyde dehydrogenase 3 (Homo sapiens) (UniProt P47895); assay: qHTS for Inhibitors of the Aldehyde Dehydrogenase Family (ALDH1A3) Validation screen (AID 2061312); note: nearly all actives have a fitted effect of over 45% in size; note: potency is the fitted concentration of half-maximal effect

Nc1cccc(CNc2ccc(S(=O)(=O)Nc3nccs3)cc2)c1O
activity change, negative = inhibition [1]: 2.56% [at 11.2 µM]
Potency [2]: 10.1 µM (active)
Potency [3]: inactive
activity change, negative = inhibition [4]: -14.8% [at 11.2 µM]
Potency [5]: 11.3 µM (active)

COc1ccc2cc1Oc1ccc(cc1)C[C@H]1c3c(cc4c(c3Oc3cc5c(cc3OC)CCN(C)[C@@H]5C2)OCO4)CCN1C
Potency [1]: inactive
Potency [6]: inactive
Potency [4]: inactive

Cc1cc(C)nc(NCc2ccc(O)c3ncccc23)c1
Potency [1]: 11.2 µM (active)
Potency [2]: 5.04 µM (active)
Potency [5]: 11.3 µM (active)

CC(=O)Nc1nc2c(Oc3cc(-c4ccc(C(F)(F)F)cc4)ncn3)cccc2s1
Potency [1]: inactive
Potency [6]: inactive
Potency [4]: inactive

O=C(NCCCN1CCNCC1)c1cccc(-c2cc(O)c3ncccc3c2)c1
Potency [1]: inactive
Potency [2]: 10.1 µM (active)
Potency [4]: inactive
Potency [5]: inactive

CCS(=O)(=O)N(Cc1cccnc1)c1cccc(-c2ccc(C#N)cc2)c1
Potency [1]: inactive
Potency [6]: 6.31 µM (active)

Cc1ccc(S(=O)(=O)Nc2ccc(NS(=O)(=O)c3ccc(C)cc3)c3ncccc23)cc1
Potency [1]: inactive
Potency [2]: 15.9 µM (active)
Potency [4]: inactive
Potency [5]: inactive

CCOC(=O)c1[nH]c2c(c1C)C(=O)CC(c1ccco1)C2 (stereo not given)
Potency [1]: inactive
Potency [2]: 12.7 µM (active)
Potency [4]: inactive
Potency [5]: 2.52 µM (active)

O=C(Nc1ncc(SCCN2CCCC2)s1)C1(c2ccc(S(=O)(=O)C3CC3)cc2)CC1C1CCCCC1 (stereo not given)
Potency [1]: inactive
Potency [6]: inactive
Potency [4]: inactive

C[C@]12CC[C@@H]3c4ccc(O)c(O)c4CC[C@H]3[C@@H]1CCC2=O
Potency [1]: 15.8 µM (active)
Potency [2]: 15.9 µM (active)
Potency [5]: 1.59 µM (active)

O=C(NC1(c2ccccc2)CC1)c1c(CN2CCC(N3CCCCC3)CC2)c(-c2cccc(C(F)(F)F)c2)nc2cc(Br)ccc12
Potency [1]: inactive
Potency [6]: inactive
Potency [4]: inactive

O=C(CCCCCCC(=O)Nc1ccc(C2OC(CSc3nc(-c4ccccc4)c(-c4ccccc4)o3)CC(c3ccc(CO)cc3)O2)cc1)NO (stereo not given)
Potency [1]: inactive
Potency [6]: 10 µM (active)

CC(NC(=O)Cc1cc(F)cc(F)c1)C(=O)NC1C(=O)N(C)c2ccccc2-c2ccccc21 (stereo not given)
Potency [1]: inactive
Potency [6]: inactive
Potency [4]: inactive

Cc1ccc2nc3sc(C(=O)N4CCOCC4)cc3cc2c1
Potency [1]: inactive
Potency [2]: 25.2 µM (active)
Potency [4]: inactive
